For orientation: inhibition means the percentage by which the read-out fell short of the control.

Structures are written as SMILES. Active and inactive are the calls of the source. How the calls were made is not given here.

This experiment deals with Pantothenate synthetase (Mycobacterium tuberculosis (strain ATCC 25618 / H37Rv)) (UniProt P9WIL5). Kind of experiment: Coupled enzyme confirmation of inhibitors against recombinant Mtb PanC (AID 375).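 Further: 0% = full reaction with vehicle and 100% = no enzyme background.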 Particulars: coupled enzyme assay; at 10 µM, hits give high values.
Pantothenate synthetase (Mycobacterium tuberculosis (strain ATCC 25618 / H37Rv)), sequence (P9WIL5 whole entry, looked up): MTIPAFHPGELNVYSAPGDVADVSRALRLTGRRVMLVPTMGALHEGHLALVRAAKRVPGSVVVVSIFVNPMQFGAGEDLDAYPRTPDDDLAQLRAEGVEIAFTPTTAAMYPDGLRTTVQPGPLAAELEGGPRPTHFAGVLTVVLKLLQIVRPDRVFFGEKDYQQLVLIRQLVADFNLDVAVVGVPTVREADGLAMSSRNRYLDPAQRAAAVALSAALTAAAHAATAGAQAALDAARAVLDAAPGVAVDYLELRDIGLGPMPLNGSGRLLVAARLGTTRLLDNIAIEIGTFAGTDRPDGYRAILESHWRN
As to `CC(C)(C)NC(=O)COC(=O)c1snc(C(=O)NC2CCCCC2)c1N`, the inhibition was 3% (inactive).
For the molecule `CCS(=O)(=O)c1ccc(S(=O)(=O)CC)s1`, the inhibition is 0% (inactive).
Turning to `CC(C)C(C(=O)Nc1ccc2c(c1)OCO2)N1C(=O)c2ccccc2C1=O` (configuration not stated), the inhibition is 0% (inactive).
The value for `O=C(COC(=O)C12CC3CC(CC(O)(C3)C1)C2)N1CCN(S(=O)(=O)c2ccc(Cl)cc2)CC1` was 3% (inactive).
The value for `O=C(NCCN1CCCCCC1)c1ccc(CS(=O)(=O)c2ccc(Br)cc2)o1` was 0% (inactive); that for `O=C(CSc1nnc(-c2ccco2)n1-c1ccccc1)N1CCN(C(=O)c2ccco2)CC1` was 0% (inactive); that for `COC(=O)c1[nH]c(C)c(/C(O)=C2\C(=O)C(=O)N(CCCN3CCOCC3)C2c2ccccn2)c1C` (configuration not stated) was 8% (inactive).
The value for `CC(C)=CCC(C)(C)C1OCCN1C(=O)c1ccccc1` (configuration not stated) was 2% (inactive).
Regarding `COc1ccc(/C=N/n2cc(-c3ccc(OC)cc3)nc2N)cc1`, the inhibition is 0% (inactive).
The value for `CCSc1nnc(NC(=O)CSc2ncccn2)s1` was 0% (inactive); that for `Cc1c(C(=O)O)c(-c2ccccc2)nn1-c1ccccc1` was 2% (inactive); that for `O=C(NCCCNC(=O)c1ccccn1)c1ccccn1` was 12% (inactive).
Turning to `Cc1ccccc1-n1c(=O)cc(N2CCN(C(=O)c3ccco3)CC2)[nH]c1=O`, the inhibition is 0% (inactive).
The result for `Fc1cc(F)c(F)c(SCCc2ccncc2)c1F` reads 0% (inactive); that for `O=C(NCc1ccco1)C1Cc2ccccc2CN1S(=O)(=O)c1ccccc1F` (configuration not stated), 1% (inactive); that for `O=c1[nH]cnc2c1C1(CCCC1)Cc1ccccc1-2`, 0% (inactive).
Turning to `O=C(O)Cn1cc(C(=O)c2ccco2)c2ccccc21`, the inhibition is 4% (inactive).
